Assay results as given in PubChem BioAssay AID1626 (SRMLSC, 2009).
The whole screen tested about 220,000 compounds, of which about 2,000 (0.91%) were called active. Inconclusive results (about 2%) are left out. Only a sample is shown. Potency and affinity values are given separately. Unmarked numbers belong to inactive results. No stated cut-off is given here; in the data, inconclusive means inhibition above about 80% without an active follow-up result; inactive means below that; test concentration not stated here.

Assay: M. tuberculosis H37Rv growth inhibitors, H37Rv strain (AID 1626);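 further: bacteria incubated seven days before Alamar blue readout; 0% = bacteria only wells and 100% = bacteria with antibiotic wells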
Settings: hits give high values, concentration not given here

Going from `Cc1cc(NC(=O)/C=C/c2ccc(F)cc2)n(-c2nc3ccccc3[nH]2)n1` to `COc1ccc(/C=C/C(=O)Nc2cc(C)nn2-c2nc3ccccc3[nH]2)cc1`, the inhibition falls from 13.6% to 11.4%.

First: Cc1cc(NC(=O)C2CCC2)n(-c2ccccn2)n1
Second: CCOC(=O)C(=O)Nc1cc(C)nn1-c1nc2ccccc2[nH]1
The inhibition of the first is higher: 2.03% for the first, -8.84% for the second.

Going from `COC(C[C@@H]1O[C@H]1[C@H](O)[C@@H](C)OCc1ccccc1)OC` to `CC(C)C(=O)NC(CC(=O)O)c1ccccc1` (stereo not given), the inhibition falls from -4.16% to -15.2%.

Compared with `CCn1c2ccccc2c2nnc(NN)nc21`, `CCN(CC)c1nc2ccccc2[nH]c1=O` is higher in inhibition: -7.42% for the first, -5.3% for the second.

Going from `O=C(/C(C=Nc1cccc(C(F)(F)F)c1)=C(/O)c1ccco1)C(F)(F)F` to `O=C(NCc1cccc(Br)c1)C1CC(c2ccc(C(F)(F)F)cc2)=NO1` (stereo not given), the inhibition rises from 0.06% to 18.7%.

Going from `Cc1nn(C)c(C)c1NC(=O)CCl` to `CCOC(=O)c1c(NC(=O)CNCC(O)CO)sc(C)c1C` (stereo not given), the inhibition rises from -7.2% to 4.88%.

Going from `CCn1c(SCC(=O)N=Nc2c(O)[nH]c3ccccc23)nnc1-c1ccc(C(C)(C)C)cc1` to `Cc1ccc(-c2nnn(CC(=O)N(c3ccc(F)cc3)C(C(=O)NC(C)(C)C)c3ccco3)n2)o1` (stereo not given), the inhibition rises from -1.76% to -0.26%.

First: Cc1[nH]c2ccc(F)cc2c1CCNC(=O)C1CCCCC1C(=O)OCC(F)(F)F (stereo not given)
Second: O=C(COC(=O)c1ccccc1O)NCCC1=CCCCC1
The inhibition of the first is lower: 2.82% for the first, 7.1% for the second.

Compared with `O=C(NCc1ccccc1)c1ccc(Br)cc1`, `COc1ccccc1NS(=O)(=O)c1ccc(C(N)=O)cc1` is higher in inhibition: -2.09% for the first, -0.48% for the second.

Going from `Cc1[nH]n(-c2ccccc2)c(=O)c1N=Nc1ccc2c(c1)OCCO2` to `Cc1[nH]n(-c2ccccc2)c(=O)c1N=Nc1ccccc1`, the inhibition rises from -5.08% to 3.96%.

Compared with `Cc1[nH]n(-c2ccccc2)c(=O)c1N=Nc1ccccc1O`, `Cc1ccccc1N=Nc1c(C)[nH]n(-c2ccccc2)c1=O` is lower in inhibition: 5.76% for the first, -1.01% for the second.

Going from `Cc1nnc(NC(=O)CCSCCC(=O)Nc2nnc(C)s2)s1` to `CNc1nnc(CSc2nc(C)cc(C)n2)s1`, the inhibition falls from 1.24% to -5.32%.

Going from `COc1ccc(/C=C/C(=O)c2c(O)ccc3c(C)cc(=O)oc23)cc1` to `Cc1cc(=O)oc(C)c1C(=O)Nc1cccc2ccccc12`, the inhibition falls from 17.2% to 7.53%.

Compared with `O=C(COC(=O)c1ccccc1Cl)NCCC1=CCCCC1`, `NC(=S)NNC(=O)c1ccccc1Cl` is lower in inhibition: 4.94% for the first, -8.81% for the second.

Compared with `O=C(NCc1ccco1)C1CCN(Cc2ccc(F)cc2)CC1`, `CCc1cccc(CN2CCC(CNC(=O)Nc3ccc(Cl)cc3)CC2)c1` is lower in inhibition: 1.23% for the first, 0.84% for the second.

Compared with `COc1ccc(CNC(=S)Nc2cc(C)ccc2C)cc1`, `Cc1ccc(NC(=O)NCC2CCN(Cc3cccc(Cl)c3)CC2)c(Cl)c1` is higher in inhibition: 4.83% for the first, 33.5% for the second.

First: C=CCn1c(SCC(=O)N2CCc3ccccc3C2)nc2ccccc2c1=O
Second: O=c1oc(-c2ccccc2)nc2c1cnn2-c1ccccc1
The inhibition of the first is lower: -0.56% for the first, 19.8% for the second.

First: O=C1CC(c2ccccc2Oc2cccc(Cl)c2)C(n2cncn2)C(=O)C1C1NCCc2ccccc21 (stereo not given)
Second: O=c1oc(-c2cccc(Cl)c2)nc2c1cnn2-c1ccccc1
The inhibition of the first is lower: -9.29% for the first, 22.1% for the second.

Compared with `Cc1cc(C)c2c(n1)sc1c(N3CCN(CCO)CC3)ncnc12`, `Cc1cc(C)c2c(n1)sc1c(N3CCN(C)CC3)ncnc12` is lower in inhibition: 18.8% for the first, 7.86% for the second.

Going from `COCCn1c(COc2ccc(OC)cc2)nc2ccccc21` to `CCOC(=O)N/N=C/c1cn(CCCOc2ccccc2)c2ccccc12`, the inhibition rises from 4.25% to 8.89%.

Going from `Cc1sc(NC(=O)C2CC(Cl)=CCC2C(=O)O)c(C#N)c1C` (stereo not given) to `CC(C)(C)C(=O)Nc1nc(NC(=O)C(C)(C)C)nc(-c2ccccc2Cl)n1`, the inhibition rises from -16.1% to -0.83%.

Going from `Cc1onc(-c2c(Cl)cccc2Cl)c1C(=O)c1ccccc1` to `O=C1C(=O)c2c(C(=O)c3ccccc3)coc2-c2ccccc21`, the inhibition rises from -5.4% to 4.79%.

First: Cc1ccc(NC(NC(=O)c2cccs2)C(Cl)(Cl)Cl)cc1 (stereo not given)
Second: Cc1ccccc1NC(NC(=O)c1cccs1)C(Cl)(Cl)Cl (stereo not given)
The inhibition of the first is higher: 21% for the first, -3.03% for the second.

Going from `Nc1nc(SCC(=O)Nc2ccccc2)[nH]c(=O)c1NC(=O)c1cccs1` to `Cc1cc(NC(=O)CSc2nc(N)c(NC(=O)c3ccccc3)c(=O)[nH]2)no1`, the inhibition rises from -5.6% to -1.25%.

Compared with `Cc1ccc2c(CC(=O)Nc3cccc(S(=O)(=O)N4CCOCC4)c3)coc2c1`, `O=C(Nc1ccc(N2CCOCC2)c(Cl)c1)c1cccnc1Cl` is lower in inhibition: 5.42% for the first, -3.3% for the second.

Going from `Cc1nnc(SCC(=O)N/N=C/c2cc(Cl)c(O)c(Cl)c2)s1` to `COc1ccc(C(=O)N/N=C/c2sc(=O)n(Cc3cccc(C(=O)O)c3)c2Cl)cc1`, the inhibition falls from -3.34% to -6.32%.

First: COC(=O)c1cc(-c2ccccc2)on1
Second: Cc1cc(NC(=O)/C=C/c2ccccc2)no1
The inhibition of the first is higher: 45% for the first, -1.33% for the second.

Going from `Cc1cccn2c(=O)c(C=NCCO)c(Nc3ccc(Cl)cc3)nc12` to `CN(CCCNC(=O)CSc1cc(=O)n(C)c2cc(Cl)ccc12)Cc1ccccc1`, the inhibition rises from 2.37% to 4.19%.

Compared with `COc1ccccc1NC(=O)c1c(C)oc2c1CCCC2`, `COc1ccccc1S(=O)Cc1ccc(C(=O)O)o1` (stereo not given) is higher in inhibition: -16.9% for the first, -6.58% for the second.

Going from `CN(C)c1cc(C(F)(F)F)nc(-c2ccccn2)n1` to `CCN(CC)c1cc(C(F)(F)F)nc(-c2ccccn2)n1`, the inhibition falls from 3.02% to -2.81%.

First: FC(F)(F)c1cc(Oc2ccccc2)nc(-c2ccccn2)n1
Second: COc1cc(C(F)(F)F)nc(-c2ccccn2)n1
The inhibition of the first is higher: 12.1% for the first, 6.27% for the second.

Compared with `O=C(O)CSc1cc(C(F)(F)F)nc(-c2ccccn2)n1`, `C#CCSc1cc(C(F)(F)F)nc(-c2ccccn2)n1` is higher in inhibition: -6.21% for the first, 5.1% for the second.

First: FC(F)C(F)(F)c1cc(-c2ccc(Cl)cc2)n[nH]1
Second: Nc1nc(Cl)cc(Sc2ccc(F)cc2)n1
The inhibition of the first is higher: 12.2% for the first, 4.27% for the second.

First: O=C(c1cccc(C(F)(F)F)c1)C1CCCN(C(=O)CCCn2cncn2)C1 (stereo not given)
Second: O=C(CN1CCC(n2nnc3cc(F)ccc32)CC1)NNC(=O)c1ccccc1
The inhibition of the first is higher: 4.12% for the first, -6.09% for the second.

Compared with `COc1ccc(NC(=O)c2noc(C(C)C)c2[N+](=O)[O-])cc1`, `COc1ccc(Nc2ccc(N3C(=O)CCCC3=O)cc2[N+](=O)[O-])cc1OC` is lower in inhibition: -2.72% for the first, -5.4% for the second.

Going from `NS(=O)(=O)c1ccc(CNC(=S)NC2CC2)cc1` to `CC(C)(C)NS(=O)(=O)c1ccc(CCC(=O)Nc2ccc3c(c2)OCCO3)cc1`, the inhibition falls from -2.38% to -4.02%.

Going from `CN(Cc1ccccc1)c1ccc(N2C(=O)CCC2=O)cc1[N+](=O)[O-]` to `Cc1ccc(C(=O)c2coc3c2C(=O)C(=O)c2ccccc2-3)cc1`, the inhibition falls from -1.08% to -2.44%.

Going from `Cc1ccc2c(c1)N(CC(=O)N1CCCCC1c1cccnc1)C(=O)CO2` (stereo not given) to `O=C(Nc1ccc2c(c1)OCO2)C1CCN(C(=O)c2cccs2)CC1`, the inhibition rises from -4.68% to 0.36%.

Compared with `CCO[C@@H]1OC(C(=O)NCc2nc3ccccc3[nH]2)=C[C@H](C(C)(C)C)[C@H]1CCCO`, `CCOC(=O)N1CCN(C/C(C)=C/c2ccccc2)CC1` is lower in inhibition: -3% for the first, -4.4% for the second.

First: Cc1ccc2c3c(cccc13)-c1ccccc1C2=O
Second: C/C(=N/N1CCN(Cc2cccc3ccccc23)CC1)c1ccco1
The inhibition of the first is higher: 10.1% for the first, -5.28% for the second.

First: C[C@H]1COC2=C1C(=O)C(=O)c1c2ccc2c1CCCC2(C)C
Second: CN(C)[C@@H]1C(=O)C(C(N)=O)=C(O)[C@@]2(O)C(=O)C3=C(O)c4c(O)cccc4[C@@](C)(O)[C@H]3C[C@@H]12
The inhibition of the first is higher: -2.33% for the first, -3.76% for the second.

Compared with `N#Cc1ccc(COC(=O)c2ccccn2)cc1`, `N#C/C(=C\c1ccc(Cl)c([N+](=O)[O-])c1)c1ccccn1` is lower in inhibition: 39% for the first, 6.45% for the second.

Compared with `COc1cccc(NC(=O)CSc2ncnc3c2cnn3Cc2ccccc2)c1`, `Nc1nc(Cl)cc(Sc2ccc3ccccc3c2)n1` is higher in inhibition: -10.6% for the first, 8.65% for the second.

Compared with `CCN1/C(=C\C(C)=O)Sc2ccc(OC)cc21`, `CCOC(=O)N1CCN(S(=O)(=O)/C=C/c2ccccc2)CC1` is lower in inhibition: -5.41% for the first, -17.8% for the second.

Going from `CC(=O)NCCNc1ccc([N+](=O)[O-])cn1` to `O=C(Cn1cnc([N+](=O)[O-])n1)NC1CC1`, the inhibition falls from -0.44% to -0.97%.

Compared with `c1ccc2c(c1)N1CCCN=C1N2CCN1CCCCC1`, `c1ccc2c(c1)N1CCN=C1N2CCN1CCCCC1` is lower in inhibition: 1.49% for the first, -2.04% for the second.

First: C=C1c2cccc(O)c2C(O)=C2C(=O)[C@]3(O)C(O)=C(C(N)=O)C(=O)[C@@H](N(C)C)[C@@H]3[C@@H](O)[C@H]12
Second: C[C@H]1c2cccc(O)c2C(O)=C2C(=O)[C@]3(O)C(O)=C(C(N)=O)C(=O)[C@@H](N(C)C)[C@@H]3[C@@H](O)[C@@H]21
The inhibition of the first is lower: 1.79% for the first, 63.7% for the second.

With `CN(C)[C@@H]1C(=O)C(C(N)=O)=C(O)[C@@]2(O)C(=O)C3=C(O)c4c(O)cccc4[C@@](C)(O)[C@H]3[C@H](O)[C@@H]12` the inhibition was 11.9%.
